High-throughput results deposited in PubChem by Broad Institute.
Rows were chosen to be rich in hits. Some 7.7% of all compounds tested hit in one or more screens of this group.
PD-1 reversal: activators reversing PD-1 mediated T-cell inhibition; activation, % (concentration not given with the values); primary human CD4 T cells, PD-L1 beads, CellTiter-Glo 96 h; 29,000 tested, under 10 active; call rule not given here;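 note: 0% = median vehicle wells and 100% = positive control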
NOMO-1 viab: STK33 inhibitor candidate reducing NOMO-1 cell viability; NOMO-1 AML viability, CellTiter-Glo luminescence, 72 h; inhibition, % (test concentration not listed); actives 7.5% (n = 37,000); AID 2330; in the data active = inhibition above about 80%; inconclusive = no clear call, values can overlap the other calls
Shh pathway inh: blocks Sonic Hedgehog signaling; AID 2313; actives 2.1% (n = 22,000); inhibition, % (concentration not given with the values); Shh-LIGHT2 Gli-luciferase reporter, 30 h;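 active = mean inhibition across valid replicates above about 65%, limit read from the data; inconclusive = mean under the limit, yet half or more replicates past it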;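 note: pathway switched on by Shh-conditioned medium diluted 1 in 25 in low serum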
An asterisk follows results filed as active.

Screening Cc1ccc(NC(=O)COc2ccccc2Cl)c([N+](=O)[O-])c1 returned NOMO-1 viab 17.
Screening C[C@H]1CN([C@@H](C)CO)C(=O)c2cc(NS(=O)(=O)c3ccc(F)cc3)ccc2O[C@H]1CN(C)Cc1ccc(Oc2ccccc2)cc1 returned PD-1 reversal 0 and NOMO-1 viab 11.
COc1ccc(NC(=O)CN(c2ccc(OC)c(Cl)c2)S(C)(=O)=O)cc1Cl was read as PD-1 reversal 0 and NOMO-1 viab 3.
c1ccc(CN(CCN(Cc2ccccn2)Cc2ccccn2)Cc2ccccn2)nc1 was read as PD-1 reversal -51, NOMO-1 viab 98* and Shh pathway inh -181.
For COc1ccc(Cl)cc1NC(=O)CSc1nnc(-c2cccc(C)c2)n1C the results were PD-1 reversal -1 and NOMO-1 viab 3.
Screening CC(C)NC(=O)N(C)C[C@H]1Oc2ccc(NC(=O)Nc3ccc(C(F)(F)F)cc3)cc2CC(=O)N([C@H](C)CO)C[C@H]1C returned PD-1 reversal 1, NOMO-1 viab inconclusive and Shh pathway inh 21.
Screening COc1ccc(NC(=O)Nc2cccc3c2O[C@H](CN(C)S(=O)(=O)c2ccc(C)cc2)[C@H](C)CN([C@H](C)CO)C3=O)cc1 returned PD-1 reversal 0, NOMO-1 viab 25 and Shh pathway inh 15.
`Cn1c(=S)[nH]c2sc3c(c2c1=O)CCC(C(C)(C)C)C3` (configuration not stated) gave PD-1 reversal -5, NOMO-1 viab 123* and Shh pathway inh -28.
C[C@@H]1CN([C@H](C)CO)C(=O)c2cc(NC(=O)NC3CCCCC3)ccc2O[C@@H]1CN(C)Cc1ccncc1 was read as PD-1 reversal 1, NOMO-1 viab 11 and Shh pathway inh 17.
`c1nc(NCC2CCCO2)c2sc3nc(N4CCCCC4)c4c(c3c2n1)CCCC4` (configuration not stated) gave PD-1 reversal 0 and NOMO-1 viab 36.
For C[C@@H]1CCCCO[C@@H](CN(C)Cc2ccc(Cl)c(Cl)c2)[C@@H](C)CN([C@H](C)CO)C(=O)c2cc(NC(=O)Cc3ccccc3)ccc2O1 the results were PD-1 reversal -1 and NOMO-1 viab 102*.
For Cc1ccc(-n2c(Cn3ncc4ccccc4c3=O)n[nH]c2=S)cc1 the results were NOMO-1 viab -3.
For Cc1c(-n2c(/C=C\c3ccc([N+](=O)[O-])o3)nc3ccccc3c2=O)c(=O)n(-c2ccccc2)n1C the results were NOMO-1 viab 115*.
`Cc1cc(=O)[nH]c(SCc2nc3ccccc3[nH]2)n1` gave PD-1 reversal 0, NOMO-1 viab 9 and Shh pathway inh -23.
COC(=O)c1ccccc1NC(=O)CSc1nc2ccc(C)cc2[nH]1 was read as PD-1 reversal 1 and NOMO-1 viab -27.
Screening Cc1nnc(SCC(=O)Nc2ccc(Br)cc2Cl)s1 returned NOMO-1 viab -10.
`COc1ccc(NC(=O)N(C)C[C@H]2Oc3ccc(NC(=O)Nc4ccc(C(F)(F)F)cc4)cc3CC(=O)N([C@@H](C)CO)C[C@H]2C)cc1` gave NOMO-1 viab 124*.
Screening CC1CN(c2nc3ccccc3nc2SCC(=O)Nc2ccccc2)CC(C)O1 (configuration not stated) returned PD-1 reversal -2, NOMO-1 viab 88* and Shh pathway inh -36.
`COc1cc(-c2ccccn2)nc(/C=N/O)c1S(C)=O` (configuration not stated) gave Shh pathway inh 83*.
Screening CCC(Sc1ccccn1)C(=O)Nc1ccc(Br)cc1 (configuration not stated) returned PD-1 reversal 0 and NOMO-1 viab 10.
For CCN(CC)c1ncc2c(NCc3ccccc3)nc(SCc3ccccc3)nc2n1 the results were PD-1 reversal -2, NOMO-1 viab 43 and Shh pathway inh 26.
`Cc1noc(C)c1NC(=O)Nc1ccc2c(c1)CC(=O)N([C@@H](C)CO)C[C@H](C)[C@H](CN(C)Cc1ccc(Oc3ccccc3)cc1)O2` gave PD-1 reversal -2, NOMO-1 viab 100* and Shh pathway inh 29.
Screening c1ccc(-c2nnc(SCc3nc4ccccc4s3)n2-c2ccccc2)cc1 returned NOMO-1 viab 38.
COc1ccccc1OCC(=O)Nc1c[nH]c(=O)[nH]c1=O was read as PD-1 reversal 0 and NOMO-1 viab 20.
C[C@H]1CN([C@@H](C)CO)C(=O)Cc2cc(NC(=O)CCCCCC(=O)Nc3ccccc3N)ccc2O[C@H]1CN(C)C was read as PD-1 reversal 1 and NOMO-1 viab inconclusive.
Screening CC(NS(=O)(=O)c1ccc(Cl)cc1)C(=O)Nc1cccc2ccccc12 (configuration not stated) returned PD-1 reversal -1 and NOMO-1 viab 14.
For CNC(=O)[C@H]1O[C@@H](n2cnc3c(NCc4cccc(I)c4)ncnc32)C(O)[C@H]1O (some centres not stated) the results were NOMO-1 viab 10 and Shh pathway inh -34.
Screening Cc1ccc(S(=O)(=O)N(C)C[C@H]2Oc3ccc(NC(=O)Nc4ccc(C(F)(F)F)cc4)cc3C(=O)N([C@H](C)CO)C[C@H]2C)cc1 returned PD-1 reversal -2, NOMO-1 viab 92* and Shh pathway inh 23.
For CC(=O)c1cccc(NC(=O)CSc2nnc3c(n2)[nH]c2ccccc23)c1 the results were PD-1 reversal -2 and NOMO-1 viab 59.
For CN(C)CCCNc1ncnc2c1sc1nc(N3CCOCC3)c3c(c12)CCC3 the results were PD-1 reversal -2 and NOMO-1 viab 98*.
`CNC(=O)COc1ccc(Nc2nnc(-c3ccc(OC)cc3)c3ccccc23)cc1` gave NOMO-1 viab 14.
COc1ccc(S(=O)(=O)Nc2ccc3c(c2)C(=O)N([C@H](C)CO)C[C@H](C)[C@@H](CN(C)C(=O)Nc2ccc(F)cc2)OCCCC[C@@H](C)O3)cc1 was read as NOMO-1 viab 22 and Shh pathway inh 74*.
`O=C(COc1cccc2ccccc12)Nc1cc([N+](=O)[O-])ccc1O` gave NOMO-1 viab 17.
C[C@@H]1CN([C@@H](C)CO)C(=O)c2cc(NC(=O)NC3CCCCC3)ccc2O[C@H]1CN(C)Cc1ccc(C(=O)Nc2ccccc2N)cc1 was read as PD-1 reversal -2 and NOMO-1 viab 28.
COCCN1C(=O)/C(=C/c2cn(CC(=O)OC)c3ccccc23)C(=O)N(c2ccccc2)C1=O was read as PD-1 reversal 1, NOMO-1 viab 28 and Shh pathway inh -2.
`O=C(COc1ccccc1C(=O)O)Nc1ccccc1` gave PD-1 reversal 3 and NOMO-1 viab 17.
`C[C@H](CO)N1C[C@H](C)[C@H](CN(C)C(=O)Nc2ccc(C(F)(F)F)cc2)Oc2ccc(NC(=O)Nc3ccc(F)cc3)cc2C1=O` gave PD-1 reversal -5, NOMO-1 viab 104* and Shh pathway inh -11.
Screening COc1ccc(S(=O)(=O)N(C)C[C@H]2Oc3ccc(NC(=O)Nc4ccc(C(F)(F)F)cc4)cc3C(=O)N([C@H](C)CO)C[C@H]2C)cc1 returned PD-1 reversal -1, NOMO-1 viab 88* and Shh pathway inh -10.
CC1=CC(=O)CC2C1(C)CCC(C)C2(C)CC/C(C)=C\C(=O)O (configuration not stated) was read as PD-1 reversal 2, NOMO-1 viab 2 and Shh pathway inh -29.
For Cc1ccccc1OCC(=O)Nc1cc2nn(-c3ccccc3)nc2cc1Cl the results were NOMO-1 viab -7.
